Results: PubChem BioAssay (EPA / NIEHS)
Records with an inconclusive call do not appear. Calls of active or inactive are those of the source. Rule for the calls, unless noted: active = hit-call score of the fitted dose curve at least 0.9, where 1 is the maximum; inactive = score below 0.9.

Experiments:
[1] = read-out: succinate dehydrogenase complex iron sulfur subunit B (SDHB), SDHB (gene 6390); assay: LTEA_HepaRG_SDHB: Life Technologies and Expression Analysis (LTEA) Assay for succinate dehydrogenase complex iron sulfur subunit B (SDHB) using HepaRG (AID 2283528); details: mRNA level, 48 h; actives raise or lower the signal
Summary of the method: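 HepaRG cells (~100,000/well, plated 48 h) exposed in duplicate for 48 h in serum-free induction medium to 8-point half-log series from 100 uM in 0.5% DMSO; mRNA by qRT-PCR normalised to ACTB, GAPDH, POLR2A; bidirectional fit versus DMSO.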

[2] = read-out: Signal transducer and activator of transcription 3 (Homo sapiens) (UniProt P40763); assay: LTEA_HepaRG_STAT3: Life Technologies and Expression Analysis (LTEA) Assay for Signal transducer and activator of transcription (STAT3) using HepaRG (AID 2283529); details: mRNA level, 48 h; actives raise or lower the signal
Summary of the method: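 Differentiated HepaRG cells, serum-free induction medium, dosed 48 h in duplicate, 8 half-log concentrations from 100 uM in 0.5% DMSO. STAT3 mRNA by qRT-PCR, normalised to ACTB, GAPDH, POLR2A; bidirectional fit versus DMSO.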

[3] = read-out: solute carrier (SLCO1B1), SLCO1B1 (gene 10599); assay: LTEA_HepaRG_SLCO1B1: Life Technologies and Expression Analysis (LTEA) Assay for solute carrier (SLCO1B1) using HepaRG (AID 2283530); details: mRNA level, 48 h; actives raise or lower the signal
Summary of the method: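 Differentiated human HepaRG cells, plated 48 h, switched to serum-free induction medium and exposed in duplicate for 48 h to 8 half-log concentrations (top 100 uM) in 0.5% DMSO. SLCO1B1 mRNA by TaqMan qRT-PCR, normalized to ACTB/GAPDH/POLR2A.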

[4] = read-out: sulfotransferase 2A1 (SULT2A1), SULT2A1 (gene 6822); assay: LTEA_HepaRG_SULT2A1: Life Technologies and Expression Analysis (LTEA) Assay for sulfotransferase 2A1 (SULT2A1) using HepaRG (AID 2283531); details: mRNA level, 48 h; actives raise or lower the signal
Summary of the method: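 Differentiated human HepaRG cells in serum-free induction medium were exposed for 48 h to eight half-log concentrations (top 100 uM, 0.5% DMSO). SULT2A1 mRNA was measured by qRT-PCR, normalized to ACTB, GAPDH and POLR2A, and fitted bidirectionally against DMSO.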

[5] = read-out: Transforming Growth Factor (TGFA), TGFA (gene 7039); assay: LTEA_HepaRG_TGFA: Life Technologies and Expression Analysis (LTEA) Assay for Transforming Growth Factor (TGFA) using HepaRG (AID 2283532); details: mRNA level, 48 h; actives raise or lower the signal
Summary of the method: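 Differentiated HepaRG cells exposed 48 hours in serum-free induction medium, 0.5% DMSO vehicle, 8-point half-log series from 100 uM, in duplicate. TGFA mRNA by TaqMan qRT-PCR, normalised to ACTB, GAPDH, POLR2A; bidirectional fit versus DMSO.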

[6] = read-out: Transforming Growth Factor (TGFB1), TGFB1 (gene 7040); assay: LTEA_HepaRG_TGFB1: Life Technologies and Expression Analysis (LTEA) Assay for Transforming Growth Factor (TGFB1) Transporter using HepaRG (AID 2283533); details: mRNA level, 48 h; actives raise or lower the signal
Summary of the method: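 Differentiated human HepaRG cells in serum-free induction medium were exposed in duplicate for 48 h to eight concentrations (top 100 uM, half-log steps, 0.5% DMSO). TGFB1 mRNA was quantified by qRT-PCR, normalized to ACTB, GAPDH, POLR2A, and fitted bidirectionally against DMSO.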

[7] = read-out: TIMP1, TIMP1 (gene 7076); assay: LTEA_HepaRG_TIMP1: Life Technologies and Expression Analysis (LTEA) Assay for TIMP1 using HepaRG (AID 2283534); details: mRNA level, 48 h; actives raise or lower the signal;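 note: TaqMan qRT-PCR signal normalized to ACTB GAPDH and POLR2A housekeeping genes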
Summary of the method: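 Differentiated human HepaRG cells in serum-free induction medium were exposed 48 h to chemicals (8 half-log concentrations, top 100 uM, 0.5% DMSO). TIMP1 mRNA was quantified by TaqMan qRT-PCR, normalized to ACTB/GAPDH/POLR2A; bidirectional fit versus DMSO.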

[8] = read-out: Tumor necrosis factor receptor 1 (TNFRSF1A), TNFRSF1A (gene 7132); assay: LTEA_HepaRG_TNFRSF1A: Life Technologies and Expression Analysis (LTEA) Assay for Tumor necrosis factor receptor 1 (TNFRSF1A) using HepaRG (AID 2283535); details: mRNA level, 48 h; actives raise or lower the signal
Summary of the method: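 Differentiated human HepaRG cells were exposed in duplicate for 48 h in serum-free induction medium to eight concentrations (top 100 uM, half-log steps, 0.5% DMSO). TNFRSF1A mRNA was quantified by qRT-PCR, normalized to ACTB, GAPDH and POLR2A, then fitted bidirectionally against DMSO.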

[9] = read-out: Thyroid Hormone Responsive (THRSP), THRSP (gene 7069); assay: LTEA_HepaRG_THRSP: Life Technologies and Expression Analysis (LTEA) Assay for Thyroid Hormone Responsive (THRSP) using HepaRG (AID 2283536); details: mRNA level, 48 h; actives raise or lower the signal
Summary of the method: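 Differentiated HepaRG cells treated 48 h in serum-free induction medium with 8 half-log concentrations up to 100 uM (0.5% DMSO), duplicates. THRSP mRNA by TaqMan qRT-PCR normalised to ACTB, GAPDH, POLR2A; bidirectional fit versus DMSO.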

[10] = read-out: Cellular tumor antigen p53 (Homo sapiens) (UniProt P04637); assay: LTEA_HepaRG_TP53: Life Technologies and Expression Analysis (LTEA) Assay for Tumor Protein P53 (TP53) using HepaRG (AID 2283537); details: mRNA level, 48 h; actives raise or lower the signal
Summary of the method: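 Differentiated HepaRG cells in serum-free induction medium exposed 48 h in duplicate to 8 half-log concentrations, top 100 uM, 0.5% DMSO. TP53 mRNA by TaqMan qRT-PCR (Fluidigm), normalized to ACTB, GAPDH, POLR2A; fitted bidirectionally versus DMSO.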

[11] = read-out: UDP glucuronosyltransferase (UGT1A1), UGT1A1 (gene 54658); assay: LTEA_HepaRG_UGT1A1: Life Technologies and Expression Analysis (LTEA) Assay for UDP glucuronosyltransferase (UGT1A1) using HepaRG (AID 2283538); details: mRNA level, 48 h; actives raise or lower the signal
Summary of the method: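 Readout is UGT1A1 transcript level by qRT-PCR, normalized to three housekeeping genes, after 48 h chemical treatment of HepaRG cells. Concentrations ran from 100 uM down in half-log steps with 0.5% DMSO, and gain or loss relative to DMSO was fitted.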

[12] = read-out: UDP glucuronosyltransferase (UGT1A6), UGT1A6 (gene 54578); assay: LTEA_HepaRG_UGT1A6: Life Technologies and Expression Analysis (LTEA) Assay for UDP glucuronosyltransferase (UGT1A6) using HepaRG (AID 2283539); details: mRNA level, 48 h; actives raise or lower the signal
Summary of the method: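 Human HepaRG cells were dosed for 48 h in serum-free induction medium with 0.5% DMSO vehicle, eight-point half-log series from 100 uM, in duplicate. UGT1A6 mRNA was measured by qRT-PCR, normalized to ACTB, GAPDH, POLR2A, and fitted bidirectionally against DMSO.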

[13] = read-out: X-box binding protein 1 (XBP1), XBP1 (gene 7494); assay: LTEA_HepaRG_XBP1: Life Technologies and Expression Analysis (LTEA) Assay for X-box binding protein 1 (XBP1) using HepaRG (AID 2283540); details: mRNA level, 48 h; actives raise or lower the signal
Summary of the method: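 Differentiated human HepaRG cells in serum-free induction medium were exposed in duplicate for 48 h to eight half-log concentrations up to 100 uM in 0.5% DMSO. XBP1 mRNA was quantified by qRT-PCR, normalised to ACTB, GAPDH and POLR2A, with bidirectional fitting against DMSO.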

[14] = TOX21_p53_BLA_p2_viability: Viability Assessment in the Tox21 HCT-116 p53 Agonism Beta-lactamase Assay, Phase 2 (AID 2283591; active = hit-call score of the fitted dose curve at least 0.9, where 1 is the maximum;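 note: compound exposure lasted 16 h at 37 °C; actives lower the ATP signal meaning cytotoxicity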)
Summary of the method: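 HCT116 p53-bla cells, 4000/well, dosed after 5 h plating (217-fold dilution of DMSO stocks) and incubated 16 h at 37C. Viability taken as cellular ATP by CellTiter-Glo luminescence after 30 min RT; signal loss marks cytotoxicity.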

[15] = target: Cellular tumor antigen p53 (Homo sapiens) (UniProt P04637); assay: TOX21_p53_BLA_p2_ratio: Tox21 HCT-116 p53 Agonism Beta-lactamase Assay, Ratio, Phase 2 (AID 2283592; active = hit-call score of the fitted dose curve at least 0.9, where 1 is the maximum)
Summary of the method: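 HCT116 cells carrying a p53-responsive beta-lactamase reporter were plated, incubated 5 h at 37C, then dosed with compounds in DMSO (217-fold dilution) for 16 h. CCF4-AM substrate was added for 2 h at room temperature; the 460/530 nm emission ratio gave gain-of-signal activity relative to DMSO.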

[16] = TOX21_p53_BLA_p3_viability: Viability Assessment in the Tox21 HCT-116 p53 Agonism Beta-lactamase Assay, Phase 3 (AID 2283593; active = hit-call score of the fitted dose curve at least 0.9, where 1 is the maximum;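 note: cells exposed to compound for 16 h before reading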)
Summary of the method: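 HCT116 cells, 4000/well, dosed 5 h after plating by pin transfer (217-fold dilution from DMSO stock) and incubated 16 h at 37C, 5% CO2. Viability read as ATP luminescence with CellTiter-Glo after 30 min at room temperature.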

[17] = TOX21_p53_BLA_p4_viability: Viability Assessment in the Tox21 HCT-116 p53 Agonism Beta-lactamase Assay, Phase 4 (AID 2283597; active = hit-call score of the fitted dose curve at least 0.9, where 1 is the maximum;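 note: hits lower the luminescence signal meaning cytotoxicity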)
Summary of the method: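 HCT116 p53-bla cells (4000/well) rested 5 h at 37C, then received compounds in DMSO (217-fold dilution) for 16 h at 37C, 5% CO2. CellTiter-Glo was added after the CCF4-AM read, and luminescence was read after 30 min at room temperature.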

[18] = LTEA_HepaRG_LDH_cytotoxicity: Cytotoxicity Assessment in the Life Technologies and Expression Analysis (LTEA) Assay (AID 2283563; active = hit-call score of the fitted dose curve at least 0.9, where 1 is the maximum;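 for AC50: LDH activity released into spent culture medium as a marker of cell death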)
Summary of the method: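 Differentiated human HepaRG cells, plated 48 h beforehand, were switched to serum-free induction medium and exposed for 48 h to eight half-log concentrations (top 100 uM) in 0.5% DMSO. LDH was measured in spent medium; activity was fitted relative to DMSO vehicle.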

[19] = target: Cellular tumor antigen p53 (Homo sapiens) (UniProt P04637); assay: TOX21_p53_BLA_p3_ratio: Tox21 HCT-116 p53 Agonism Beta-lactamase Assay, Ratio, Phase 3 (AID 2283596; active = hit-call score of the fitted dose curve at least 0.9, where 1 is the maximum)
Summary of the method: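 HCT116 p53-bla cells (4000/well) given compound in DMSO (217-fold dilution) after 5 h, incubated 16 h at 37C. CCF4-AM substrate 2 h at room temperature; 460/530 nm emission ratio, gain fitted against DMSO.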

Measured: AC50

Sequence of Signal transducer and activator of transcription 3 (Homo sapiens) (P40763 whole entry, looked up): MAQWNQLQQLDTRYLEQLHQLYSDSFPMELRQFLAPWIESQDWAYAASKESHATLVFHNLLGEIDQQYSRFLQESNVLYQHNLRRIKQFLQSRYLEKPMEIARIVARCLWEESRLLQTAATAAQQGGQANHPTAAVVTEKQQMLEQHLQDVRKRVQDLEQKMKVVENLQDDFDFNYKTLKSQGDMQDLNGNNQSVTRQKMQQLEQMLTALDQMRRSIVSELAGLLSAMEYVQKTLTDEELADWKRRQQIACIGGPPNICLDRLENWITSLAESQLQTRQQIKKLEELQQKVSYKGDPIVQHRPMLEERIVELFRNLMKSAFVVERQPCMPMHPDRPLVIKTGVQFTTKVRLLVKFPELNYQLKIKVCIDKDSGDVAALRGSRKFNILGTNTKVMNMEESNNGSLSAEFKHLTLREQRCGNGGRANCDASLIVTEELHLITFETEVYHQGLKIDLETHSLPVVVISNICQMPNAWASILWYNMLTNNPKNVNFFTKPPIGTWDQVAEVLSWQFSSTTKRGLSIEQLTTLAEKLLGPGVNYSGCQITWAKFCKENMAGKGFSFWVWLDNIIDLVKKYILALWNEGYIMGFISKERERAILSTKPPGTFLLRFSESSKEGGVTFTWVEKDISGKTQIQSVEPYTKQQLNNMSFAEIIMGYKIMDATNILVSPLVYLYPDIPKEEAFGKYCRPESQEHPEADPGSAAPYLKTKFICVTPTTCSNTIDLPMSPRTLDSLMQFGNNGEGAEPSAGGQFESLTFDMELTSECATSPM
Sequence of Cellular tumor antigen p53 (Homo sapiens) (P04637 whole entry, looked up): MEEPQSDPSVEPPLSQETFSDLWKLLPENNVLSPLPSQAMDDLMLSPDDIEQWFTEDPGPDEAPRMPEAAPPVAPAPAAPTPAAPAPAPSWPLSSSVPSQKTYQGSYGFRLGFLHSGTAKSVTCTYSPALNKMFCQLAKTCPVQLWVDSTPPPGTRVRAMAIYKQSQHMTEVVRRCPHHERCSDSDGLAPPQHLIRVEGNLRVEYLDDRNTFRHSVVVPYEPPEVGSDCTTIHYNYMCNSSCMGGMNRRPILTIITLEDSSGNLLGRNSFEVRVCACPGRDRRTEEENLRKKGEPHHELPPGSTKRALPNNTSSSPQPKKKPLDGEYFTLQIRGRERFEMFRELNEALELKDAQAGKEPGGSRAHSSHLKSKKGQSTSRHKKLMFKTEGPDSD

NC(=Nc1ccccc1)Nc1ccccc1
active: [9] 12.8 µM
not listed: [18] | [19]
inactive: all other assays above

CN(C)C(=O)NC1(c2ccccc2)CCN(CCC[C@]2(c3ccc(Cl)c(Cl)c3)CCCN(C(=O)c3ccccc3)C2)CC1
active: [3] 19.5 µM | [4] 19.4 µM | [6] 9.26 µM | [11] 22 µM | [12] 22 µM | [18] 19.1 µM
not listed: [13]
inactive: all other assays above

O=C(O)CC(O)(CC(=O)O)C(=O)O
not listed: [13] | [14] | [15] | [16] | [17] | [19]
inactive: all other assays above

CCc1cc(C2=C(C(=O)O)N(c3ccccc3C(F)(F)F)S(=O)(=O)c3ccccc32)cc2c1OCO2
active: [3] 50 µM | [4] 85.5 µM | [5] 79.1 µM | [9] 87 µM | [10] 69.5 µM | [11] 1.73 µM | [12] 74.8 µM | [18] 74.1 µM | [14] 73.7 µM | [17] 68 µM
inactive: [1] | [2] | [6] | [7] | [8] | [13] | [15] | [16] | [19]
